Structures can show the parent of a compound that is named as a salt.
How the values were obtained:
Test in all cases: Euclidean distance of Cell Painting phenotypic profile (signed KS, 77 features) to DMSO centroid (dimensionless distance); 5 or 10 uM (library dependent); higher = stronger phenotypic change vs DMSO (phenoactivity)
Settings in all cases: 48 h
786-O = system: 786-O
Outline: (§1)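 Five cancer lines and a healthy fibroblast line received library compounds at 10 or 5 uM (library-dependent, 0.1% DMSO final) for 48 h. Stained cells were imaged confocally at 20X (9 fields/well). Harmony extracted 77 features, each scored as a signed Kolmogorov-Smirnov statistic against same-plate vehicle wells. Profiles were plate-position corrected, correlation-weighted and replicate-averaged at the top dose. Phenoactivity is the Euclidean distance from each profile to the median vehicle profile.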

A549 = system: A549
Outline: as §1

DU145 = system: DU145
Outline: as §1

FB = system: FB
Outline: as §1

HEPG2 = system: HEPG2
Outline: as §1

OVCAR4 = system: OVCAR4
Outline: as §1

Row | Structure (SMILES) | Euclidean distance (786-O) | Euclidean distance (A549) | Euclidean distance (DU145) | Euclidean distance (FB) | Euclidean distance (HEPG2) | Euclidean distance (OVCAR4)
1 | Cc1ccc(S(=O)(=O)c2ccc([N+](=O)[O-])o2)cc1 | 6.48 | 1.74 | 3.22 | 5.11 | 1.81 | 6.14
2 | Cc1c(N(C)C)c(=O)n(-c2ccccc2)n1C [Amidopyrine] | 1.3 | 0.92 | 0.804 | 1.15 | 1.63 | 1.17
3 | CS(=O)(=O)n1cc2c(n1)CN([C@H]1CO[C@H](c3cc(F)ccc3F)[C@@H](N)C1)C2 [Omarigliptin (MK-3102)] | 1.02 | 2.02 | 1.89 | 1.7 | 2.25 | 2.16
4 | Cc1ccc(Cl)c(Nc2ccccc2C(=O)O)c1Cl [Meclofenamate Sodium] | 1.09 | 1.34 | 1.66 | 1.48 | 0.74 | 1.94
5 | Cc1nc(N)sc1-c1ccnc(Nc2ccc(N3CCOCC3)cc2)n1 | 2.86 | 3.52 | 1.18 | 1.92 | 2.08 | 2.59
6 | CCCCC(=O)O[C@H]1CC[C@H]2[C@@H]3CCc4cc(O)ccc4[C@H]3CC[C@]12C [Estradiol valerate] | 1.37 | 0.77 | 1.17 | 0.885 | 0.621 | 1.21
7 | CNC(=O)c1cc(Oc2ccc(NC(=O)Nc3ccc(Cl)c(C(F)(F)F)c3)c(F)c2)ccn1 [Regorafenib Monohydrate] | 2.14 | 2.35 | 1.71 | 1.8 | 1.82 | 1.76
8 | Cc1ccc(-n2sc(=O)n(Cc3ccc(F)cc3)c2=O)cc1 | 1.53 | 0.968 | 0.775 | 1.84 | 0.924 | 1.14
9 | CC(c1cc2ccccc2s1)N(O)C(N)=O (stereo unspecified) [Zileuton] | 1.8 | 0.949 | 0.621 | 1.2 | 1.12 | 1.11
10 | Clc1ccc2c(N3CCN(CCCN4CCN(c5ccnc6cc(Cl)ccc56)CC4)CC3)ccnc2c1 [Piperaquine phosphate] | 1.59 | 1.33 | 1.11 | 1.45 | 0.952 | 1.25
11 | Cc1cc(-c2ccc(CC(=O)Nc3ccc(-c4cccnc4)cc3)cc2)ccn1 | 1.31 | 1.03 | 0.823 | 1.02 | 0.787 | 1.36
12 | O=C(O)CCNC(=O)c1ccccc1 [Betamipron] | 0.807 | 1.17 | 1.01 | 0.869 | 0.988 | 1.34
13 | C1CNCCN1 [Piperazine] | 1.04 | 1.08 | 0.846 | 1.09 | 0.402 | 1.67
14 | CCCCOC(=O)c1ccccc1Nc1cccc(C(F)(F)F)c1 [Ufenamate] | 1.52 | 0.505 | 1.4 | 1.25 | 0.931 | 1.83
15 | O=S(=O)(O)CCS [Mesna] | 0.758 | 0.755 | 0.968 | 0.772 | 2.1 | 1.22
16 | CCS(=O)(=O)c1cccc(-c2cc(C(=O)NC3CCN(C)CC3)c(C)c3[nH]c4ncc(C)cc4c23)c1 | 3.1 | 3.9 | 2.89 | 3.63 | 2.3 | 2.17
17 | Cn1cnc(N)c2ncnc1-2 [3-Methyladenine] | 1.21 | 1.11 | 1.58 | 1.28 | 1.37 | 0.677
18 | COc1ccc(-c2ccc3ncc4c(c3c2)n(-c2ccc(N3CCNCC3)c(C(F)(F)F)c2)c(=O)n4C)cn1 | 6.24 | 5.51 | 7.61 | 6.11 | 5.69 | 5.98
19 | C=CC[N+]1([C@H]2C[C@H]3[C@@H]4CC[C@H]5C[C@H](O)[C@@H](N6CCOCC6)C[C@]5(C)[C@H]4CC[C@]3(C)[C@H]2OC(C)=O)CCCC1 [Rocuronium Bromide] | 1.59 | 1.12 | 1.92 | 1.08 | 0.685 | 1.25
20 | NCCc1c[nH]cn1 [Histamine Phosphate] | 1.2 | 0.956 | 1.77 | 1.25 | 1.23 | 1.04
21 | CC(C)(Oc1ccc(Cl)cc1)C(=O)OCCOC(=O)c1cccnc1 [Etofibrate] | 0.948 | 0.732 | 0.949 | 1.01 | 0.725 | 0.894
22 | O=C(O)[C@@H](S)[C@@H](S)C(=O)O [Succimer] | 1.49 | 1.41 | 1.53 | 1.35 | 0.53 | 1.55
23 | NC(=O)c1noc([C@H](CCCC2CCCCC2)CC(=O)NO)n1 | 1.23 | 0.66 | 0.701 | 1.25 | 0.93 | 0.933
24 | Cc1cc(Nc2ncnc3ccc(-c4ccc(CNCCS(C)(=O)=O)o4)cc23)ccc1Oc1ccn2ncnc2c1 [HER2-Inhibitor-1] | 1.06 | 0.771 | 1.08 | 1.37 | 1.3 | 1.22
25 | NCC[C@H](O)C(=O)N[C@@H]1C[C@H](N)[C@@H](O[C@H]2O[C@H](CN)[C@@H](O)[C@H](O)[C@H]2O)[C@H](O)[C@H]1O[C@H]1O[C@H](CO)[C@@H](O)[C@H](N)[C@H]1O [Amikacin disulfate] | 1.64 | 0.597 | 0.666 | 0.868 | 0.695 | 0.989
26 | CCCCC(=O)N(Cc1ccc(-c2ccccc2-c2nnn[nH]2)cc1)[C@H](C(=O)O)C(C)C [Valsartan] | 1.68 | 1.17 | 0.682 | 0.799 | 0.48 | 0.776

Row | Structure (SMILES) | Euclidean distance (786-O) | Euclidean distance (A549) | Euclidean distance (DU145) | Euclidean distance (FB) | Euclidean distance (HEPG2) | Euclidean distance (OVCAR4)
27 | CONC(=O)c1ccccc1Nc1cc(Nc2cc(C)nn2C(C)C)ncc1Cl | 1.35 | 1.28 | 1.33 | 2.01 | 0.825 | 1.5
28 | CCOC(=O)CC(=O)N1CCSC1COc1ccccc1OC (stereo unspecified) [Moguisteine] | 1.45 | 0.946 | 1.1 | 0.84 | 1.08 | 1.01
29 | COc1ccccc1OCCNCC(O)COc1cccc2[nH]c3ccccc3c12 (stereo unspecified) [Carvedilol Phosphate] | 2.5 | 2.28 | 1.98 | 1.66 | 2.55 | 1.81
30 | O=C(NNc1nc2cc(F)ccc2n2cccc12)c1cnccn1 | 3.74 | 2.78 | 2.25 | 3.85 | 2.84 | 5.56
31 | COc1cc(C(=O)NS(=O)(=O)c2ccccc2C)ccc1Cc1cn(C)c2ccc(NC(=O)OC3CCCC3)cc12 [Zafirlukast] | 0.974 | 1.5 | 1.22 | 1.21 | 0.548 | 1.34
32 | O=C(Nc1ncc([N+](=O)[O-])s1)c1ccccc1O [Tizoxanide] | 2.03 | 1.85 | 2.61 | 2.81 | 2.81 | 1.81
33 | COc1cc(C(=O)NC2CCCNC2)cc(OC)c1OC (stereo unspecified) [Troxipide] | 1.15 | 1.12 | 1.81 | 0.842 | 1.83 | 1.43
34 | CCN[C@H]1C[C@H](C)S(=O)(=O)c2sc(S(N)(=O)=O)cc21 [Dorzolamide HCl] | 1.17 | 0.786 | 1.03 | 1.31 | 1.06 | 1.09
35 | C[C@H]1CN(C[C@H](Cc2ccccc2)C(=O)NCC(=O)O)CC[C@@]1(C)c1cccc(O)c1 [Alvimopan dihydrate] | 0.875 | 0.429 | 1.89 | 0.594 | 0.342 | 0.96
36 | Nc1cc(C(F)(F)F)c(-c2cc(N3CCOCC3)nc(N3CCOCC3)n2)cn1 [Buparlisib (BKM120. NVP-BKM120)] | 2.55 | 3.38 | 2.88 | 2.98 | 2.83 | 3.29
37 | COc1ccc2cccc(CCNC(C)=O)c2c1 [Agomelatine] | 0.998 | 0.774 | 0.825 | 0.747 | 0.603 | 0.58
38 | NC(=O)c1cnc2[nH]ccc2c1N[C@@H]1[C@@H]2CC3C[C@H]1C[C@@](O)(C3)C2 | 2.3 | 2 | 1.41 | 3.39 | 1.42 | 2.08
39 | Cc1cc(C)c(CNC(=O)c2cc(-c3ccc(CN4CCOCC4)cc3)cc3c2cnn3C2CCCC2)c(=O)[nH]1 | 1.48 | 1.7 | 0.808 | 1.97 | 1.44 | 0.692
40 | CC(=O)Nc1ccc(CC(=O)O)cc1 [Actarit] | 1.12 | 0.862 | 0.902 | 1.09 | 0.464 | 0.872
41 | CCS(=O)(=O)CCn1c([N+](=O)[O-])cnc1C [Tinidazole] | 0.626 | 0.68 | 0.693 | 0.579 | 0.533 | 1.48
42 | CC(C)C(=O)c1c(C(C)C)nn2ccccc12 [Ibudilast] | 0.973 | 0.58 | 0.981 | 0.71 | 0.459 | 1.29
43 | CCNC(=O)CC[C@H](N)C(=O)O [L-Theanine] | 1.64 | 1.8 | 1.57 | 2.05 | 1.4 | 2.17
44 | CNC(=O)c1ccc(C)c(-n2c(C)cc(OCc3ccc(F)cc3F)c(Br)c2=O)c1 | 1.33 | 1.29 | 0.844 | 1.55 | 1.94 | 1.07
45 | NCC(=O)O [Glycine] | 1.61 | 0.971 | 0.929 | 1 | 0.776 | 1.93
46 | CCOc1ccc2c(c1)C(C)=CC(C)(C)N2 [Ethoxyquin] | 0.933 | 1.17 | 0.847 | 1.62 | 0.54 | 1.95
47 | Cc1cc(Nc2cc(CN3CCOCC3)c3nc(C)c(Cc4ccc(Cl)cc4F)n3n2)n[nH]1 | 3.25 | 3.37 | 2.63 | 1.71 | 2.95 | 3.19
48 | O=C(c1ccccc1)c1ccc2n1CCC2C(=O)O (stereo unspecified) [Ketorolac] | 1.49 | 1.29 | 0.701 | 0.977 | 0.545 | 1.06
49 | O=c1ccn(C2OC(COP(=O)(O)O)C(O)C2O)c(=O)[nH]1 (stereo unspecified) [Uridine 5'-monophosphate] | 1.18 | 1.21 | 1.33 | 1.3 | 1.01 | 1.23
50 | OCCN(CCO)c1nc(N2CCCCC2)c2nc(N(CCO)CCO)nc(N3CCCCC3)c2n1 [Dipyridamole] | 1.24 | 0.954 | 1.33 | 0.963 | 0.833 | 0.968
51 | CC(=O)OCC(=O)[C@@]1(O)CC[C@H]2[C@@H]3CCC4=CC(=O)C=C[C@]4(C)[C@H]3[C@@H](O)C[C@@]21C [Prednisolone Acetate] | 1.1 | 2.13 | 2.13 | 1.96 | 0.76 | 2.1

Source: the supplement of paper PMC10127200
